Experimental data as given in PubChem BioAssay AID1851 (National Center for Advancing Translational Sciences (NCATS), 2009).
“And” between values parts separate entries of the source, which are not always exact repeats. Equal values may be shown once. Out of some 16,000 compounds screened, about 5,700 (36%) were called active. Another 24% or so got no clear call; they are omitted. Calls follow the shape of the dose curve; as a rule, active = well fitted curve in the direction sought with a large enough effect; inconclusive = small, poorly fitted or top-dose-only effect, or effect the other way; inactive = no such curve, though single readings can be large or run the other way. The list shows a part of the results.

These molecules were tested against Cytochrome P450 1A2 (Homo sapiens) (UniProt P05177) (assay: Cytochrome panel assay with activity outcomes). Details: recombinant CYP, pro-luciferin dealkylation, luminescence, p450-cyp1a2; series mostly up to 57.1 µM; activity, negative = inhibition: at the top concentration.
Sequence of Cytochrome P450 1A2 (Homo sapiens) (P05177 whole entry, looked up): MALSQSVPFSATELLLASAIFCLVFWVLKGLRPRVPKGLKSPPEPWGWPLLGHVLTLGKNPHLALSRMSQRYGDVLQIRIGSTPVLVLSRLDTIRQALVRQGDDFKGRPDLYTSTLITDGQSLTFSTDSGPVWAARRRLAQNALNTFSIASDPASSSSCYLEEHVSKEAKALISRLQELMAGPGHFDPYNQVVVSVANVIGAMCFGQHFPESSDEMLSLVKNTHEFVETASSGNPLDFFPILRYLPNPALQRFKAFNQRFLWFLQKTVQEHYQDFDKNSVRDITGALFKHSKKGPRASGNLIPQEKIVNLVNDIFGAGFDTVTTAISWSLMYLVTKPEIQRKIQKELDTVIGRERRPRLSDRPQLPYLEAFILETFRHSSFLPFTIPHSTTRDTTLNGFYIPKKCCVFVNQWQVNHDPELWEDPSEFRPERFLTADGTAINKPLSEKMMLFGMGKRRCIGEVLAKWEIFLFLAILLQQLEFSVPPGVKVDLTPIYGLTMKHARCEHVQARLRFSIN
% is scaled to controls: 0 for no effect and ±100 for the full control effect.

Row | SMILES | activity, negative = inhibition | AC50
1 | CC(C)(C)C(=O)N1CCC(O)(CS(=O)(=O)Cc2ccc(Cl)cc2)CC1 | 3.39% (inactive) | 
2 | COc1nc(N)nc2c1ncn2[C@@H]1C[C@H](O)[C@@H](CO)O1 | -7.83% [at 11.4 µM] (inactive) | 
3 | Cc1cc(C)nc(SCCc2cccc[n+]2C)n1 | -18.6% [at 2.29 µM] (inactive) | 
4 | C/C(CCN1CCCCc2nc(C)c(C)cc21)=N\OC[C@@H](C)[C@H](OCc1ccccc1)C(C)C | -4.06% [at 11.4 µM] (inactive) | 
5 | COCCCNC(=O)CCC(=O)Nc1ccc2nc(N3CCOCC3)cc(C)c2c1 | -26.8% (inactive) | 
6 | O=S(=O)(c1ccccc1)N1CN2CN(C1)CN(S(=O)(=O)c1ccccc1)C2 | -14.9% [at 11.4 µM] (inactive) | 
7 | Nc1c2c(nc3ccccc13)CCCC2 |  | 3.16 µM (active) and 794 nM (active) and 501 nM (active)
8 | Clc1ccc(-n2nnnc2CN2CCOCC2)cc1 |  | 7.08 µM (active)
9 | COc1ccc2cc(C(=O)Nc3ccc(F)cc3)sc(=O)c2c1OC |  | 1.12 µM (active)
10 | COc1ccccc1CCn1c(=O)c(-c2ccc(F)c(F)c2)nc2cncnc21 |  | 2 µM (active)
11 | COc1ccc(NC(=O)CN2c3cccc4cccc(c34)S2(=O)=O)cc1 |  | 3.16 µM (active)
12 | CCN(C(=S)Nc1ccccc1F)C1CCCCC1 |  | 15.8 µM (active)
13 | Nc1nc2c(c(=O)[nH]1)N[C@H](CCNc1ccc(C(=O)O)cc1)CN2 | -4.28% [at 11.4 µM] (inactive) | 
14 | COc1ccc(CN(CCC#N)C(=S)NC(=O)c2ccccc2)cc1 |  | 5.01 µM (active)
15 | C[C@H](NC(=O)c1ccc(Cl)c(Cl)c1)c1ccc(-c2ccccc2)cc1 |  | 0.631 µM (active)
16 | Cc1ccc(S(=O)(=O)NCc2ccccc2)cc1 |  | 0.501 µM (active)
17 | COc1ccc(CNc2ccnc(-c3cccnc3)n2)c(OC)c1 |  | 0.316 µM (active)
18 | Cc1cccc(C(=O)N/N=C/c2ccc(OCC(=O)N3CCCCC3)cc2)c1 | -9.71% (inactive) | 
19 | COCC(=O)N1CCC[C@@]2(CCN(C(=O)Nc3ccc(OC)cc3)C2)C1 | -18.5% (inactive) | 
20 | CS(=O)(=O)Nc1cccc(-c2cc(NCc3ccccc3)ncn2)c1 |  | 12.6 µM (active)

Row | SMILES | activity, negative = inhibition | AC50
21 | O=C1[C@@H]2C=CC=CC2=NC(=S)N1CCN1CCC(=C(c2ccc(F)cc2)c2ccc(F)cc2)CC1 | -5.13% (inactive) | 
22 | O=C(c1cnccn1)N1CCC2(CC1)CN(Cc1cc(C(F)(F)F)cc(C(F)(F)F)c1)C2 | -8.7% (inactive) | 
23 | CN(C1CCCCC1)S(=O)(=O)c1ccc(NC(=S)NC(=O)c2cccs2)cc1 | 3.78% (inactive) | 
24 | COc1ccc(C(C(=O)NC2CCCCC2)N2CCC3(CC2)OCCO3)cc1 (stereo not given) | -25.1% (inactive) | 
25 | CCC(=O)NCc1c(Cl)cccc1-n1cccc1 |  | 14.1 µM (active)
26 | O=C(c1cc2sccc2n1Cc1ccccc1)N1CCN(c2nc3ccccc3s2)CC1 | -23.8% (inactive) | 
27 | CC(=O)OC[C@@H]1O[C@H](C/C=N\OC[C@@H](C)[C@H](OCc2ccccc2)C(C)C)C=C[C@@H]1OC(C)=O | -2.33% [at 11.4 µM] (inactive) | 
28 | Cc1cc(Cl)ccc1Oc1ncnc2oc(-c3ccccc3)cc12 |  | 3.16 µM (active)
29 | CC1(C)CCC2=C(O1)c1ccccc1C(=O)C2=O |  | 3.98 µM (active)
30 | COc1ccc(OC)c(C2CC(=O)C3=C(C2)NC(=O)CC3c2ccc(O)c(OC)c2)c1 (stereo not given) | -15.2% (inactive) | 
31 | Cc1c(C)n(C(=O)CN2CCC(C)CC2)c2ccccc12 |  | 4.47 µM (active)
32 | CN1CCN(CC(O)c2ccccc2)CC1 (stereo not given) | 1.6% (inactive) | 
33 | C[C@H]1CN(CCO)CCN1c1ccccc1 | -18.4% [at 11.4 µM] (inactive) | 
34 | Cc1nn(S(=O)(=O)c2cccs2)c(C)c1Sc1ccc([N+](=O)[O-])cc1 | -14.2% (inactive) | 
35 | NC1(C(=O)O)C[C@H](C(=O)O)[C@H](C(=O)O)C1 (stereo not given in full) | -16.8% (inactive) | 
36 | Nc1nc(SCc2ccccc2[N+](=O)[O-])c2[nH]cnc2n1 |  | 5.01 µM (active)
37 | CC(C)(C)Nc1nc(N2CCCC2)nc(N2CCCC2)n1 |  | 0.631 µM (active)
38 | C/C(=N/Nc1ccc2ccccc2n1)c1ccccc1O |  | 1.58 µM (active)
39 | O=[N+]([O-])c1ccc(Cl)c(-c2ccc(/C=N/c3c(-c4ccco4)nc4ccccn34)o2)c1 | -21.9% (inactive) | 
40 | O=C(OC1CCN(c2ccc([N+](=O)[O-])cc2)CC1)c1ccccc1 | -6.58% (inactive) | 

Row | SMILES | activity, negative = inhibition | AC50
41 | Cc1ccc(-n2c(C)cc(/C=C(\C#N)C(=O)NCC3CCCO3)c2C)cc1 (stereo not given) | -16.2% (inactive) | 
42 | O=C(N/N=C1/C[C@@H](O)[C@@H](O)[C@@H]2[C@@H]3C(=O)N(Cc4ccccc4)C(=O)[C@H]3CC[C@H]12)OCc1ccccc1 | -7.17% [at 11.4 µM] (inactive) | 
43 | c1ccc(-c2ccc(N3CC[C@@]4(CCCNC4)C3)cc2)cc1 |  | 12.6 µM (active)
44 | CC(=O)COc1ccc2c(C)c(C)c(=O)oc2c1 |  | 1 µM (active)
45 | C/C(=N\Nc1nnc(-c2ccccc2)c(-c2ccccc2)n1)c1cccc([N+](=O)[O-])c1 |  | 3.55 µM (active)
46 | C[C@@]1(C(NC(=O)c2ccccc2)c2ccc(-c3ccccc3)cc2)C[C@H]1C1CCCCC1 (stereo not given in full) | 7.91% (inactive) | 
47 | O=C(CSc1nc2ccccc2s1)N1c2ccccc2Sc2ccccc21 |  | 0.708 µM (active)
48 | COc1ccc(CC(=O)NCCN2CCCC2)cc1 | -9.19% (inactive) | 
49 | CN(C)c1ccc(-c2nc(NC3CCNCC3)c3ccccc3n2)cc1 |  | 15.8 µM (active)
50 | COC(=O)CSc1ccc2nnc(-c3ccc(F)cc3)n2n1 |  | 1.58 µM (active)
51 | CCC(C)C1NC(=S)N(C2CCCCC2)C1=O (stereo not given) | -15.6% (inactive) | 
52 | O=C(O)CSc1cc(-c2ccccc2)nc2ccccc12 | -4.67% [at 2.29 µM] (inactive) | 
53 | CC(=O)Nc1c2c3c(cccc3n(C)c1=O)C(=O)c1ccccc1-2 |  | 2.51 µM (active)
54 | CC1(CC(=O)O)O[C@H]2CCCCC[C@H]2O1 (stereo not given in full) (tested in a mixture with another compound) | -0.0273% [at 11.4 µM] (inactive) | 
55 | CS(=O)(=O)N1CCC[C@@]2(CCN(Cc3nccs3)C2)C1 | 3.08% (inactive) | 
56 | C1CCN(CC[C@@H]2CCCCN2)CC1 | -7.33% [at 11.4 µM] (inactive) | 
57 | CC(=O)N1CCC2(CC1)CN(C(c1ccccc1)c1ccccc1)C2 | 1.33% (inactive) | 
58 | Cc1ccc(Sc2nc(C)cc(C)c2S(C)(=O)=O)cc1 |  | 10 µM (active)
59 | Cc1ncn(-c2ccccc2O)c1C |  | 0.794 µM (active)
60 | O=C(NC(C(=O)c1ccccc1)n1cnccc1=O)c1ccccc1 (stereo not given) | 3.62% (inactive) | 
